# Assay results reported in the supplement of paper PMC10849652.
# The full data set covers some 7,900 targets. This sample favours those with a hit. About 0.6% of all pairs of compound and target were hits. Unmarked numbers belong to inactive results.
# Compound: CCCS(=O)(=O)Nc1ccc(F)c(C(=O)c2c[nH]c3ncc(-c4ccc(Cl)cc4)cc23)c1F [vemurafenib]
# Test: log2 fold change, soluble protein after heating vs DMSO (PISA); higher = thermal stabilisation; K562 cells, 10 uM, 30 min; active = over 0.2 and 3.5 SD of the protein, either way, in both replicates (recomputed)
# Procedure, shortened: (§1)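 Values are thermal stability changes relative to control samples and are taken from duplicates. They are stated as log2 fold changes. Before quantification by TMTpro 16plex LC-MS/MS with equalised channel sums, K562 cells at 2×10^6 cells/mL were treated with 10 μM compound for 30 min, heated in aliquots for 3 min across 48°C-58°C, pooled, extracted in PBS with 0.5% NP-40 at 4°C, and centrifuged at 21,000xg for 90 min to give the soluble supernatant.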
# Sequence of UniProt Q14157 (Q14157 whole entry, looked up): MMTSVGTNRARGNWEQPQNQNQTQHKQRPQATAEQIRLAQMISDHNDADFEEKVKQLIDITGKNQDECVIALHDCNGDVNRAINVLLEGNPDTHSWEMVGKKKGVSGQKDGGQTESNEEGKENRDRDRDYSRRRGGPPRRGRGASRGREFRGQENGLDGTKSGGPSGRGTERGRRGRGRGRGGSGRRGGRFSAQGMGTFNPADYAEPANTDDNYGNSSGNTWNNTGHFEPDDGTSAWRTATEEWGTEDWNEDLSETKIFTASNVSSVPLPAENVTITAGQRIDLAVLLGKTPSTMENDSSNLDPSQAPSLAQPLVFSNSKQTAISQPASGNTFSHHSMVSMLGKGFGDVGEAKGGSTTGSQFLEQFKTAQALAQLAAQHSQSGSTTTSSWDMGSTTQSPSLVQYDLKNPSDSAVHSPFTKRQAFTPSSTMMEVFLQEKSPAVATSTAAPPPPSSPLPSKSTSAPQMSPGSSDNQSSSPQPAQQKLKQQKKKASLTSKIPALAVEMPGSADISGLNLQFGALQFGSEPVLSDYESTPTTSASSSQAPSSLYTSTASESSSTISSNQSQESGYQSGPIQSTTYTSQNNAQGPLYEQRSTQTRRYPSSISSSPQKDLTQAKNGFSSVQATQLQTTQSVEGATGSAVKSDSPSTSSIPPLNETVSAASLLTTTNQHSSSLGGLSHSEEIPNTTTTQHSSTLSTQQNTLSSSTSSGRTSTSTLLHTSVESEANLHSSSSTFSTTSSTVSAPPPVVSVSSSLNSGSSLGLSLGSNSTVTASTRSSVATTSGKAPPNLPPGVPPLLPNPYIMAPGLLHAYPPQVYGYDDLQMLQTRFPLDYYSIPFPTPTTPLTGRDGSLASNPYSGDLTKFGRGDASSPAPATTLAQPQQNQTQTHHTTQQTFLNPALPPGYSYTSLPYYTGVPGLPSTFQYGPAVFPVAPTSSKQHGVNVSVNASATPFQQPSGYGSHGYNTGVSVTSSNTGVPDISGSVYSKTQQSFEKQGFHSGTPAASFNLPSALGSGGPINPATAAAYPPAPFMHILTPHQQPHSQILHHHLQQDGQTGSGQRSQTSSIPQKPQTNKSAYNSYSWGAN
# Sequence of UniProt Q9NQH7 (Q9NQH7 whole entry, looked up): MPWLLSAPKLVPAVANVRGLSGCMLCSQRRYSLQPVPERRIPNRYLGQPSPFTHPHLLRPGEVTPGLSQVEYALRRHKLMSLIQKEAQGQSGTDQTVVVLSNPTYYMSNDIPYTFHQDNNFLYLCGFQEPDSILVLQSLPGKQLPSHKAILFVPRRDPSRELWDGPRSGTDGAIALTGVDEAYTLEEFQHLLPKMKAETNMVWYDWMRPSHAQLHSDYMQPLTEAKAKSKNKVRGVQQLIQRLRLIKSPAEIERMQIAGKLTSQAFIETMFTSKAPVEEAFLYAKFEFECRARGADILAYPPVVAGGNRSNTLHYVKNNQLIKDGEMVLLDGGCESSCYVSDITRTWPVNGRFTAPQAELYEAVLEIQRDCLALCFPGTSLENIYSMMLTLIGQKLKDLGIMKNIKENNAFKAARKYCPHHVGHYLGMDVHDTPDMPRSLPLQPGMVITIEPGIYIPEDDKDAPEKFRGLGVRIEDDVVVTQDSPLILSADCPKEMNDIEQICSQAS
# Sequence of UniProt A3KMH1 (A3KMH1 whole entry, looked up): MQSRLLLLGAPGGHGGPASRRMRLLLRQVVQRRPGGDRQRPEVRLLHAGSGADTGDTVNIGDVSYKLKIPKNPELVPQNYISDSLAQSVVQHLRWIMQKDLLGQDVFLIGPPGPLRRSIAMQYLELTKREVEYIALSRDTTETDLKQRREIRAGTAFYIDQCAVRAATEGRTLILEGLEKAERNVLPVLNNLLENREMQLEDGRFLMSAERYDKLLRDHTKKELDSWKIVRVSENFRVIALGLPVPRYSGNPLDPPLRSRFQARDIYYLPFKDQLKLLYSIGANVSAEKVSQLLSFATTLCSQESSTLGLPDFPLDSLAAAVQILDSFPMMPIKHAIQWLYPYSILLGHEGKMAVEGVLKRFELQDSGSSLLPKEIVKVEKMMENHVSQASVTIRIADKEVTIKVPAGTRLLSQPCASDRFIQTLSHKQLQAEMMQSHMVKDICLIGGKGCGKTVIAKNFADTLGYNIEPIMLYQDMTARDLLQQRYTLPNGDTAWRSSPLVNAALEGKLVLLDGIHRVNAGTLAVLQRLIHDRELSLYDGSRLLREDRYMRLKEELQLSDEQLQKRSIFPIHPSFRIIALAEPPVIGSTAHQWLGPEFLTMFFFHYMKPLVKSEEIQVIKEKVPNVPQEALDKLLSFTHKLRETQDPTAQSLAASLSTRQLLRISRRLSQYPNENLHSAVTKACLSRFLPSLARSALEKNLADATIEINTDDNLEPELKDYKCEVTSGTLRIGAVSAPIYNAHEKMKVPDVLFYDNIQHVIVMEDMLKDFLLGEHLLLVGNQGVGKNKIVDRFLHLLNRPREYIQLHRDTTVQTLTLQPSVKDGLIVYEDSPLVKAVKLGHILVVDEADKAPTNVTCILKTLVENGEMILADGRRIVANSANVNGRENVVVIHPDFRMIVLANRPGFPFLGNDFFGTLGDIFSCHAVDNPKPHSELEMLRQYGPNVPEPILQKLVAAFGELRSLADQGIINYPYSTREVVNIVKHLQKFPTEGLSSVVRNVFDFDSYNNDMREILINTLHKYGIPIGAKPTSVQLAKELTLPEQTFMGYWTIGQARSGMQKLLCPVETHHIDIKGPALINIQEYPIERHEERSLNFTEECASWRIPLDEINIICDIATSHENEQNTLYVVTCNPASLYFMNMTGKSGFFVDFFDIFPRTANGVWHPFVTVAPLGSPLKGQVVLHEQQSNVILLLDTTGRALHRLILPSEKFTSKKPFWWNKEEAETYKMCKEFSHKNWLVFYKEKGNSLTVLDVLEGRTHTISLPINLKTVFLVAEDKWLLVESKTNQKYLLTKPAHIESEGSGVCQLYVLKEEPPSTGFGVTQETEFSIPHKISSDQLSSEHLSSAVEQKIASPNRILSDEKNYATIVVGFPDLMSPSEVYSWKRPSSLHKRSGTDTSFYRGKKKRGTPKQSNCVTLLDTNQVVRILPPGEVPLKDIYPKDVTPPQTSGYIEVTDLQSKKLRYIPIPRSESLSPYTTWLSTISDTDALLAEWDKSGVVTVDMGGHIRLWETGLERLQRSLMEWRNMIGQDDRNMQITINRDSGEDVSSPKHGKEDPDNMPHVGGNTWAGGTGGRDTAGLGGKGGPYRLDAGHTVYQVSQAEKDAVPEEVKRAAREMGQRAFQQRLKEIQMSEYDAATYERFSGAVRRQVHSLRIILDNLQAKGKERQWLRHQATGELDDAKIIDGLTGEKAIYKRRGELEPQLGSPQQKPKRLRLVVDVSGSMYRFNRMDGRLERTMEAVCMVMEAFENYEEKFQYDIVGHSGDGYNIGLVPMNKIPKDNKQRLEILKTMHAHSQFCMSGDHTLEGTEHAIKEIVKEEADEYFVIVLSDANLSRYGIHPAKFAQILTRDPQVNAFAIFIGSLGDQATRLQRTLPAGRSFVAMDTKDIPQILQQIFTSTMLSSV
# Sequence of UniProt P26368 (P26368 whole entry, looked up): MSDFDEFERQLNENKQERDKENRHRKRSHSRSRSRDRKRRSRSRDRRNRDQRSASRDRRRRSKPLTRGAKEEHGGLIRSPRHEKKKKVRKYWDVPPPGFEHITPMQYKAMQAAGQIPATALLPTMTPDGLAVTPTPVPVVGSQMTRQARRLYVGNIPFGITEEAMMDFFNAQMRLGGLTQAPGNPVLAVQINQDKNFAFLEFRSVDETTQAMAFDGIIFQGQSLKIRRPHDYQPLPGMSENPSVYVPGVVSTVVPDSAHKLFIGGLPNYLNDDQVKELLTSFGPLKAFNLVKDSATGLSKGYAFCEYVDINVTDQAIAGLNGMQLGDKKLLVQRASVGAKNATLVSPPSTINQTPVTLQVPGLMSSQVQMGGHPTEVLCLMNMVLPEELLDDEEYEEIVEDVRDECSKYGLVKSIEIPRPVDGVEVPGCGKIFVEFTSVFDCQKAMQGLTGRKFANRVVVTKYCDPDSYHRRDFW
# Sequence of UniProt Q9Y4E8 (Q9Y4E8 whole entry, looked up): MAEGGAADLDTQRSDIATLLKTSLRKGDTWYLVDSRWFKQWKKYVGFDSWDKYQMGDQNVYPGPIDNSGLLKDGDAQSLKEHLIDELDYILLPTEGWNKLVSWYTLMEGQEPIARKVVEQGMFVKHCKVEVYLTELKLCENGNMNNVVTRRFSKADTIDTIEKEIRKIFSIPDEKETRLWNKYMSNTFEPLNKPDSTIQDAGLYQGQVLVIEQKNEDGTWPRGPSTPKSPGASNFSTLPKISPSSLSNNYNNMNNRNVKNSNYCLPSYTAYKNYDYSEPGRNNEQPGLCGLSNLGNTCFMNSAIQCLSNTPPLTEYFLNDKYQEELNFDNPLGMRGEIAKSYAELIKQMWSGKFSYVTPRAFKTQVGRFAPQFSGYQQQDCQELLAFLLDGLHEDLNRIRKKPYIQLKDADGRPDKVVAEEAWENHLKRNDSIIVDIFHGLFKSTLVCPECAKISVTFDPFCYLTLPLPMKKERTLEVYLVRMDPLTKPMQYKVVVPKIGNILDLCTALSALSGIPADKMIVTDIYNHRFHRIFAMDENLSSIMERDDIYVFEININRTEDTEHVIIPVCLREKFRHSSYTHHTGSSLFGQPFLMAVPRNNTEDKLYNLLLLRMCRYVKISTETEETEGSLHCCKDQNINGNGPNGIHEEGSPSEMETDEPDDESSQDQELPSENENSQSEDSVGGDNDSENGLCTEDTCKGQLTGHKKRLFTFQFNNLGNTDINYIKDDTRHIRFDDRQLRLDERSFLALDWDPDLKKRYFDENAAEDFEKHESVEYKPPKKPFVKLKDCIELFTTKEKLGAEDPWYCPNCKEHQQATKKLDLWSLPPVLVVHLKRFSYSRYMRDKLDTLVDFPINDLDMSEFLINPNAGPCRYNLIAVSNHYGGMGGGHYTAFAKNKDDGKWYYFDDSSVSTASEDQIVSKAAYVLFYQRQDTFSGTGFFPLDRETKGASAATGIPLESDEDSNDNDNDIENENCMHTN
# Sequence of UniProt Q8N4H5 (Q8N4H5 whole entry, looked up): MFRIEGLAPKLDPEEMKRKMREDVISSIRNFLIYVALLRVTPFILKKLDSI
# Sequence of UniProt Q9UDW1 (Q9UDW1 whole entry, looked up): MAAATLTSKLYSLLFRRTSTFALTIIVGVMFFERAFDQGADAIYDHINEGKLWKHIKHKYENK
row,Target,log2 fold change
1,WDHD1 (UniProt O75717),0.066
2,TOMM5 isoform 2 (UniProt Q8N4H5),0
3,WDR41 (UniProt Q9HAD4),0.008
4,XPO5 (UniProt Q9HAV4),0.013
5,"VARS2, A0A0G2JL52",0.03
6,WNK1 isoform 7 (UniProt Q9H4A3),-0.023
7,TRIM28 (UniProt Q13263),0.078
8,WRB (UniProt O00258),0.108
9,UBR2 (UniProt Q8IWV8),0.029
10,UBE2S (UniProt Q16763),0.013
11,VPS13B (UniProt Q7Z7G8),0.008
12,TRMT10C (UniProt Q7L0Y3),0.015
13,XPNPEP3 (UniProt Q9NQH7),0.011
14,TMEM189-UBE2V1 (UniProt I3L0A0),-0.005
15,USP15 (UniProt Q9Y4E8),0.04
16,VWA8 (UniProt A3KMH1),0.034
17,TUBAL3 (UniProt A6NHL2),0.121
18,XPO1 (UniProt O14980),0.086

row,Target,log2 fold change
1,U2AF2 (UniProt P26368),0.031
2,WDR47 (UniProt O94967),-0.023
3,U2AF1 isoform 2 (UniProt Q01081),0.074
4,XPNPEP1 isoform 3 (UniProt Q9NQW7),0
5,UBA1 (UniProt P22314),0.084
6,WDR4 (UniProt P57081),-0.004
7,VPS35L (UniProt Q7Z3J2),0.003
8,UBA6,0.057
9,UQCR10 (UniProt Q9UDW1),-0.042
10,TRAPPC11 (UniProt Q7Z392),0.033
11,TXN2 (UniProt Q99757),0.006
12,UBAP2L isoform 1 (UniProt Q14157),-0.083
13,TMEM208 (UniProt Q9BTX3),-0.06
14,UBAP2L isoform 5 (UniProt Q14157),-0.008
15,TXNIP (UniProt Q9H3M7),-0.005
16,VRK2 (UniProt Q86Y07),0.006
17,WDR61 (UniProt Q9GZS3),-0.072
18,USP48 isoform 8 (UniProt Q86UV5),0.162

# Compound: CCCS(=O)(=O)Nc1ccc(F)c(C(=O)c2c[nH]c3ncc(Cl)cc23)c1F
# Test: as above
# Procedure, shortened: as §1
row,Target,log2 fold change
1,WDHD1 (UniProt O75717),0.095
2,TOMM5 isoform 2 (UniProt Q8N4H5),-0.011
3,WDR41 (UniProt Q9HAD4),0.036
4,XPO5 (UniProt Q9HAV4),0.056
5,"VARS2, A0A0G2JL52",0.047
6,WNK1 isoform 7 (UniProt Q9H4A3),0.004
7,TRIM28 (UniProt Q13263),0.075
8,WRB (UniProt O00258),-0.037
9,UBR2 (UniProt Q8IWV8),0.037
10,UBE2S (UniProt Q16763),0.049
11,VPS13B (UniProt Q7Z7G8),-0.011
12,TRMT10C (UniProt Q7L0Y3),0.042
13,XPNPEP3 (UniProt Q9NQH7),-0.012
14,TMEM189-UBE2V1 (UniProt I3L0A0),-0.056
15,USP15 (UniProt Q9Y4E8),0.053
16,VWA8 (UniProt A3KMH1),0.011
17,TUBAL3 (UniProt A6NHL2),-0.033
18,XPO1 (UniProt O14980),0.101

row,Target,log2 fold change
1,U2AF2 (UniProt P26368),0.001
2,WDR47 (UniProt O94967),-0.045
3,U2AF1 isoform 2 (UniProt Q01081),0.071
4,XPNPEP1 isoform 3 (UniProt Q9NQW7),0.021
5,UBA1 (UniProt P22314),0.089
6,WDR4 (UniProt P57081),0.26 (active)
7,VPS35L (UniProt Q7Z3J2),0.049
8,UBA6,0.086
9,UQCR10 (UniProt Q9UDW1),-0.018
10,TRAPPC11 (UniProt Q7Z392),0.025
11,TXN2 (UniProt Q99757),-0.048
12,UBAP2L isoform 1 (UniProt Q14157),0.246 (active)
13,TMEM208 (UniProt Q9BTX3),0.035
14,UBAP2L isoform 5 (UniProt Q14157),0.006
15,TXNIP (UniProt Q9H3M7),-0.079
16,VRK2 (UniProt Q86Y07),0.044
17,WDR61 (UniProt Q9GZS3),-0.115
18,USP48 isoform 8 (UniProt Q86UV5),0.142
